From PubChem
Compounds with a hit are over-represented: about 4.6% of the library has one in this group of screens.
IL1B cytotox: toxic to HUVEC cells under IL-1B stimulation | HUVEC cell count loss, Hoechst imaging, IL-1B stimulated | hit rate 0.41% among 94,000 | cell count reduction, % at 2 µM | AID 845;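 active = cell count reduction more than 3 SD above the screen-wide mean, cut at about 70% in these data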;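 note: normalized per plate to untreated control cells as the no-loss baseline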
Cav32 inh: human Cav3.2 channel inhibition, primary screen; O95180; Cav3.2-expressing cells, Fluo-4 calcium fluorescence FDSS; stronger effect = lower value; B-score at 10 µM; hit rate 4% among 100,000; AID 449739;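 active = single-dose well whose peak fluorescence ratio is a statistical outlier from its plate by either plate-standardised score or position-corrected B-score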
IL1B NFkB pot: enhances IL-1B driven NFkB nuclear translocation. HUVEC IL-1B NFkB p65 nuclear translocation imaging. hit rate 0.3% among 94,000. activation, % at 2 µM. AID 819;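 active = activation above 40%, about the mean plus 3 SD, also judged a hit on visual image review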;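 note: percent activation is computed from the nuclear over cytoplasmic p65 intensity ratio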
IL1B NFkB inh: blocks IL-1B driven NFkB nuclear translocation in HUVEC cells. AID 796. hit rate 0.43% among 94,000. HUVEC IL-1B NFkB p65 nuclear translocation imaging. inhibition, % at 2 µM;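 active = inhibition above about 30% together with a positive call from visual inspection of the well image, limit read from the data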;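 note: nuclear over cytoplasmic p65 intensity ratio measured by imaging; 0% = IL-1B stimulated DMSO wells and 100% = unstimulated DMSO wells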
sEH activator: soluble epoxide hydrolase (human) activation; P34913; activation, % at 2 µM; hit rate 0.04% among 91,000; purified human sEH enzymatic activity, activator screen; in the data active = activation above about 37%
sEH inhibitor: soluble epoxide hydrolase (human) inhibition; recombinant human sEH enzymatic activity assay; P34913; AID 707; inhibition, % at 2 µM; hit rate 0.34% among 91,000; in the data active = inhibition above about 80%
Numbers without * were called inactive; nt = not tested or not shown.

SMILES	IL1B cytotox	Cav32 inh	IL1B NFkB pot	IL1B NFkB inh	sEH activator	sEH inhibitor
CCOC(=O)Cc1csc(NC(=O)CSc2ncnc3c2cnn3-c2ccccc2Cl)n1	0	-6.2*	8	-8	-2	4
O=C(Nc1ccc2c(c1)OCO2)C1CCCN(c2nc3ccccc3s2)C1 (centres undefined)	-10	-2.2	-2	2	-58	58
O=c1c(-c2nnc(SCc3ccc(Cl)cc3)o2)cccn1Cc1ccccc1	-24	-2	20	-20	17	-14
CCOC(=O)Cc1csc(NC(=O)c2cccs2)n1	nt	-5.4*	nt	nt	nt	nt
Cc1nnc(SCCCOc2ccccc2)nc1C	nt	0.19	nt	nt	nt	nt
O=C(CSCc1ccc(Cl)cc1)Nc1cccc(C(=O)Nc2ccccc2C(=O)O)c1	11	-6.9*	-1	1	2	-1
CN(C(=O)c1cccc(Nc2ccc(-c3ccc4c(c3)OCCO4)nn2)c1)C1CCCCC1	-17	-3.8*	0	0	-11	15
CCCc1cc(N2CCCC2)n2nc(C)c(-c3ccccc3)c2n1	-12	-0.15	20	-20	3	-3
Brc1c(CSc2nnc(-c3ccco3)o2)nc2ccccn12	-6	0.0078	-10	10	11	-12
CCOC(=O)CN1C(=O)C(O)(CC(=O)c2ccc3c(c2)CCCC3)c2ccccc21 (centres undefined)	-33	-7.3*	3	-2	-14	14
CCCN(Cc1cc2cc(C)ccc2[nH]c1=O)C(=O)c1cccc(OC)c1	-18	-1.1	-2	2	-3	2
O=C(Nc1ccccc1Cl)c1cc(S(=O)(=O)N2CCCC(C(=O)O)C2)ccc1F (centres undefined)	-4	1.1	-11	11	-14	14
OCCNc1ncnc2c1c(-c1ccccc1)c(-c1ccccc1)n2Cc1ccco1	6	-5*	-7	7	-11	9
CCc1cccc(NC(=O)C2CCCC2)c1	20	nt	6	-6	6	-4
O=C(Nc1ccccc1)C1CC(=O)N(c2ccc3c4c(cccc24)CC3)C1 (centres undefined)	-19	-1.2	-11	11	3	-1
Cc1ccc(NC(=O)CSCC(N)=O)cc1C	-30	0.58	1	-1	6	-3
CC1CCN(C(=O)/C(=C/c2ccccc2Cl)c2ccccc2)CC1	11	-9.1*	-3	3	1	-1
C[C@@H](C(=O)Nc1ccc2ccccc2c1)[C@@H]1C[C@@]1(C)[C@@H](NC(=O)c1ccccc1)c1ccccc1	nt	-3.9*	nt	nt	nt	nt
C[C@H](NC(=O)c1nc[nH]c1C(=O)NCc1ccc(CNC(=O)OC(C)(C)C)cc1)C(=O)OC(C)(C)C	nt	-1	nt	nt	nt	nt
Cc1nn(Cc2ccccc2Cl)c(C)c1NC(=O)NC12CC3CC(CC(C3)C1)C2	-3	-7.6*	-18	18	-91	91*
O=C(NCc1ccccc1)c1ccc(Oc2ccc(C(=O)NCc3ccccc3)cc2)cc1	6	-1.1	6	-6	-59	59
COc1cccc(-c2nnc(SCC(=O)N3CCCc4ccccc43)o2)c1	17	nt	4	-4	-6	6
O=C(CSc1ccc2ccccc2c1)Nn1cnnc1	7	0.61	50*	-50	-4	4
CCC(C)n1c(=O)c(C(=O)Nc2ccccc2S(N)(=O)=O)c(O)c2ccccc21 (centres undefined)	nt	-3.4*	nt	nt	nt	nt
Cc1ccc(OCc2nnc(SCC(=O)c3cccs3)n2-c2ccccc2)cc1C	-10	-4.7	2	-2	8	-5
SMILES	IL1B cytotox	Cav32 inh	IL1B NFkB pot	IL1B NFkB inh	sEH activator	sEH inhibitor
CCc1ccc2[nH]c(=O)c(CN(CCN(C)C)C(=O)Nc3ccccc3OC)cc2c1	-3	1.6	9	-9	3	-4
COc1ccc(-c2noc(CN(C)S(=O)(=O)c3ccccc3)n2)cc1OC	-94	0.068	3	-3	-5	0
CN1CCN(C(=S)c2ccc(N(C)C)cc2)CC1	-12	0.33	8	-8	-49	50
CCOC(=O)C1=C(C)N(C)C(=O)C1CC(=O)O (centres undefined)	-46	0.57	0	0	-4	4
CCS(=O)(=O)N1CCN(c2cccc(C)c2C)CC1	14	-0.022	10	-10	-7	7
CCC(C)(C)NC(=O)C(c1cccc(OC)c1)N(C(=O)c1ccn[nH]1)c1cccc(OC)c1 (centres undefined)	-8	-5.1*	-19	19	6	-2
COc1cccc(C(=O)OCCN2CCCCC2)c1	-8	-9.4*	-21	21	-2	5
COCCCNC(=O)CS(=O)(=O)Cc1nc(-c2ccccc2C)oc1C	0	1.2	6	-6	15	-16
Cc1nnc(SCC(=O)Nc2ccccc2NC(=O)CSc2nnc(C)s2)s1	-22	0.055	1	-1	-16	14
Cn1c(N2CCOCC2)nc2c1c(=O)n(Cc1ccc(Cl)cc1)c(=O)n2C	-44	0.66	26	-26	-11	11
CN1CCN(c2ccc(Cl)cc2NC(=O)C2COc3ccccc3O2)CC1 (centres undefined)	nt	-4.5*	nt	nt	nt	nt
CCCCCc1c(C)nc(Nc2nc(C)c3cc(OC)ccc3n2)[nH]c1=O	-28	-3.8*	39	-39	nt	nt
COCCOC(=O)C1=C(C)NC(=O)N(C(C)=O)C1c1ccc(Cl)cc1 (centres undefined)	-24	-0.22	2	-2	12	-12
COc1ccc(S(=O)(=O)Nc2ccc(F)cc2)cc1N(C)S(=O)(=O)c1ccc(Cl)cc1	43	-5*	-1	1	6	-5
CCc1ccc(OCc2nc(-c3ccccn3)no2)c(Br)c1	4	-4.6*	6	-6	-5	7
CCOC(=O)c1cnc2cc(Cl)c(OC)cc2c1NCC1CCCO1 (centres undefined)	3	0.34	-9	9	-24	23
COc1ccccc1CNC(=O)COc1ccccc1OC	-36	-0.4	6	-6	-17	21
O=C(CCNS(=O)(=O)c1ccc(Br)s1)N1CCN(c2ccccc2)CC1	-66	-5.5*	5	-3	15	-12
CC1CCCN(C(=O)CCCn2c(=S)[nH]c3ccccc3c2=O)C1 (centres undefined)	2	0.73	4	-4	-6	3
CCOC(=O)N1CCN(C(=O)CSc2nnc(-c3cccc(OC)c3)o2)CC1	1	0.75	7	-6	5	-1
CCOC(=O)c1c(N)sc(C(O)(C(F)(F)F)C(F)(F)F)c1-c1ccc(OC)cc1OC	-14	-4.9*	17	-17	-6	10
O=S(=O)(c1ccc(Cl)cc1)N1c2ccccc2Oc2nc3ccccc3nc21	86*	nt	-97	97*	2	1
O=C(COC(=O)c1cnccn1)NCc1ccccc1	-1	-0.52	2	-2	-16	14
CCCCOc1ccc(C(=O)NCCCC(=O)N2CCCCC2)cc1	-78	0.49	23	-23	-1	2
Cc1cc(C)n2c(SCc3ccc(Cl)cc3Cl)nnc2n1	-17	-0.35	-6	6	6	-7
CCc1ccc(-c2nc(CN3CCC(C(=O)NCCc4ccc(OC)c(OC)c4)CC3)c(C)o2)cc1	5	-3.3	-12	12	10	-8
